Test [1] is described as follows: NCI Yeast Anticancer Drug Screen. Data for the rad50 strain (AID 155).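 Note: 0% = growth of vehicle-only cultures of the same strain.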 Conditions: S. cerevisiae rad50 strain growth inhibition; at 50.0 µM; stronger effect = higher value. An outline of the steps: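 DNA repair mutant yeast, compound exposure, growth read-out; inhibition is taken relative to vehicle.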
Test [2] can be described thus: NCI Yeast Anticancer Drug Screen. Data for the mec2-1 strain (AID 157). Conditions: S. cerevisiae mec2-1 strain, at 50.0 µM, stronger effect = higher value. An outline of the steps: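 Using mec2-1 yeast: add compound, measure growth, express inhibition versus vehicle-treated cultures.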
Test [3] is described as follows: NCI Yeast Anticancer Drug Screen. Data for the sgs1 mgt1 strain (AID 161).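 Note: 0% = growth of cultures given vehicle only.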 Conditions: S. cerevisiae sgs1 mgt1 strain, at 50.0 µM, stronger effect = higher value. A digest of the protocol: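 Compounds are added to genetically altered yeast, and growth is compared with cultures given vehicle alone to give percent inhibition.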
A short description of test [4]: NCI Yeast Anticancer Drug Screen. Data for the cln2 rad14 strain (AID 165).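 Note: 0% = growth equal to vehicle treated cultures.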 Conditions: S. cerevisiae cln2 rad14 strain, at 50.0 µM, stronger effect = higher value. A digest of the protocol: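 Yeast strain cln2 rad14, bearing defects in cell cycle control and DNA repair, serves as the test system; values reflect growth inhibition compared with vehicle.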
The nature of test [5]: NCI Yeast Anticancer Drug Screen. Data for the bub3 strain (AID 167). Conditions: S. cerevisiae bub3 mutant strain, at 50.0 µM, stronger effect = higher value. A digest of the protocol:
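In this screen, a yeast mutant lacking normal mitotic checkpoint function is challenged with compound. Relative growth versus vehicle gives the inhibition value.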

A short description of test [6]: NCI Yeast Anticancer Drug Screen. Data for the mlh1 rad18 strain (AID 175). Conditions: S. cerevisiae mlh1 rad18 strain growth inhibition; at 50.0 µM; stronger effect = higher value. An outline of the steps:
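Steps: expose repair-defective yeast to compound; measure growth; express inhibition against vehicle-treated controls.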

About 79,000 compounds went through this panel and 15% of them were active in at least one assay; those are over-represented in the sample as a whole. A number with no mark means an inactive call. The source made the active and inactive calls. Cut-off read from the data, not from the text of the source: active = growth inhibition above about 70%; inactive = the rest. Where a SMILES comes first, the peptide text is derived from it. [ ]: non-standard residue; d: D form. The star is where a group is joined. ξ: configuration not given here. ξF = NC(Cc1ccccc1)C(=O)O; Cbz = O=C(OCc1ccccc1)*; ξD = NC(CC(=O)O)C(=O)O; Boc = CC(C)(C)OC(=O)*; Aib = CC(C)(N)C(=O)O; OBn = c1ccc(CO*)cc1; Sar = CNCC(=O)O

With `CC(C)(C)c1ccc(S(=O)(=O)/C=C/c2ccccc2)cc1`, the growth inhibition was -2.4% in test [1]; 35% in test [2]; -9.3% in test [3]; 26.1% in test [4]; 4.1% in test [5]; 6.3% in test [6].
Turning to `O=C(O)C1c2ccccc2C(C(=O)O)c2ccccc21` (stereo unspecified), the growth inhibition in test [1] is -6.4%; in test [2], -2.25%; in test [3] it was -4%; in test [4] it was 19.9%; in test [5], 13%; in test [6], 31.8%.
`CCOC(=O)Cn1c(=O)n(C)c(=O)c2c1ncn2Cc1ccccc1`: the growth inhibition in test [1] is 0.7%; in test [2] it was -31.2%; in test [3] it was -14.3%; in test [4], -4.25%; in test [5], 9.5%; in test [6] it was -14.4%.
For `N#Cc1cnn(-c2ccccc2)c1N`, the growth inhibition in test [1] was 25.5%; in test [2], -7.4%; in test [3], -0.3%; in test [4], -0.85%; in test [5], -4.3%; in test [6], -1.45%.
As for `O=C(O)c1cc2ccccc2o1`, the growth inhibition in test [1] is 11.6%; in test [2], 0.95%; in test [3], 16.9%; in test [4], 20.6%; in test [5], -2.6%; in test [6], 30%.
Turning to `COc1cc(/C=N/NC2=NCCN2)ccc1O`, the growth inhibition in test [1] is 24.4%; in test [2] it was 11.8%; in test [3] it was 13.2%; in test [4], 14.8%; in test [5] it was 18.9%; in test [6], 11.8%.
In the case of `NC(=O)c1ccccc1NC(=O)CCCOc1ccccc1`, the growth inhibition in test [1] is -11.5%; in test [2], 8.35%; in test [3] it was 16.8%; in test [4] it was -5.8%; in test [5] it was -14.3%; in test [6], 9.2%.
Regarding `CCCCc1c2c(nc3c1CCC/C3=C\c1ccccc1)/C(=C/c1ccccc1)CCC2`, the growth inhibition in test [1] is -5.05%; in test [2], 16.9%; in test [3], -1.3%; in test [4], 9.7%; in test [5] it was -0.55%; in test [6], 22.3%.
With `C=CCOC(=O)C1CCCCC1C(=O)OCC=C` (stereo unspecified), the growth inhibition is 1.45% in test [1]; -1.65% in test [2]; 1.4% in test [3]; 3.3% in test [4]; 21.6% in test [5]; 1.9% in test [6].
As to `Cc1cc2c(cc1C)-c1nn(-c3ccccc3)c(-c3ccc(Cl)cc3)c1CCO2`, the growth inhibition in test [1] was 27.2%; in test [2] it was 1.35%; in test [3], -1.75%; in test [4], 17.9%; in test [5], -6.2%; in test [6], 3.65%.
In the case of `O=C(Nc1cc(Cl)c(Oc2ccc(Cl)cc2)cc1S(=O)(=O)O)Nc1cccc(Cl)c1Cl`, the growth inhibition in test [1] is 99% (active); in test [2] it was 99.5% (active); in test [3], 99.6% (active); in test [4], 98.2% (active); in test [5], 98.7% (active); in test [6] it was 99.4% (active).
`COC(=O)C1(C)CCCC2(C)C1CCC13OC1C1(C(C)C)OC1CC23` (stereo unspecified): the growth inhibition in test [1] was 5.1%; in test [2], -20.6%; in test [3] it was 11.1%; in test [4], -26.4%; in test [5] it was -3%; in test [6], 8.2%.
As for `COC(=S)OC1CC(n2cnc3c(N)ncnc32)OC1CO[Si](C)(C)C(C)(C)C` (stereo unspecified), the growth inhibition was -10.2% in test [1]; -8.25% in test [2]; 2.55% in test [3]; -1.2% in test [4]; 11.1% in test [5]; 4.9% in test [6].
`CN(CC(=O)NC(Cc1ccccc1)C(=O)O)C(=O)OCc1ccccc1` (stereo unspecified) (Cbz-[Sar]-[ξF]-OH): the growth inhibition is -16.9% in test [1]; -7.95% in test [2]; -1.2% in test [3]; -6.2% in test [4]; -16.1% in test [5]; -10.6% in test [6].
Consider `CC1=NN(c2ccccc2)C(=O)CC1`, for which the growth inhibition in test [1] was -3.65%; in test [2], -8.8%; in test [3], 26.5%; in test [4] it was 16.6%; in test [5] it was 16.3%; in test [6] it was 5.05%.
As to `Nc1ccc2ccc3ccc(N)nc3c2n1`, the growth inhibition in test [1] is 36%; in test [2] it was 38%; in test [3], 40.7%; in test [4], -1.8%; in test [5] it was 44.1%; in test [6], 17.1%.
As for `O=C(C=C1CCCCC1)c1ccccc1`, the growth inhibition in test [1] was 12.9%; in test [2], -6.35%; in test [3], 7.45%; in test [4] it was -6.2%; in test [5], 2.9%; in test [6], 5.25%.
`c1ccc(C2=NCCN2)nc1`: the growth inhibition in test [1] is 8.1%; in test [2], 0.9%; in test [3] it was -5.7%; in test [4], -1.15%; in test [5], 0.65%; in test [6] it was 6.55%.
`Cc1ccc(S(=O)(=O)CN2C(=O)C(c3ccccc3)(c3ccccc3)C23OC(c2ccc(Cl)cc2)=CC3=O)cc1` (stereo unspecified): the growth inhibition is -2.35% in test [1]; -7.7% in test [2]; -5.7% in test [3]; -20.1% in test [4]; -35.7% in test [5]; -21.9% in test [6].
For `COC(=O)C1CCC=CC1OC(C)=O` (stereo unspecified), the growth inhibition in test [1] was 1.65%; in test [2] it was -12.6%; in test [3], 2.6%; in test [4] it was 4.45%; in test [5], 5.25%; in test [6] it was 3.2%.
Turning to `CC(C)(C)OC(=O)NC(CC(=O)OCc1ccccc1)C(=O)NC(C)(C)C(N)=O` (stereo unspecified) (Boc-[ξD](OBn)-[Aib]-NH2), the growth inhibition is 5.25% in test [1]; 11.8% in test [2]; 2% in test [3]; 26.6% in test [4]; 23.4% in test [5]; -19.8% in test [6].
